The list is not random: actives were taken first. Their share in the collection is about 5.2%.
TSHR ag = agonists of human thyroid stimulating hormone receptor | AID 926 | P16473 | HEK293-CNG-TSHR cells (CNG channel as cAMP sensor), membrane potential dye, cAMP | 0.48% of 73,000 active | Potency, µM (series often up to 57.1 µM), most hits filed as activators; active means well fitted activation curve with a large enough effect in the main read-out, with a control signal flat, not every such curve was filed as active; inconclusive means small, poorly fitted or top-dose-only effect, or a change in a side signal; inactive means no such curve, though single readings can be large or run the other way; reference of the percent scale not stated here;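 further: the control signal comes from parental cells without the receptor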
Target sequence (P16473 whole entry, looked up): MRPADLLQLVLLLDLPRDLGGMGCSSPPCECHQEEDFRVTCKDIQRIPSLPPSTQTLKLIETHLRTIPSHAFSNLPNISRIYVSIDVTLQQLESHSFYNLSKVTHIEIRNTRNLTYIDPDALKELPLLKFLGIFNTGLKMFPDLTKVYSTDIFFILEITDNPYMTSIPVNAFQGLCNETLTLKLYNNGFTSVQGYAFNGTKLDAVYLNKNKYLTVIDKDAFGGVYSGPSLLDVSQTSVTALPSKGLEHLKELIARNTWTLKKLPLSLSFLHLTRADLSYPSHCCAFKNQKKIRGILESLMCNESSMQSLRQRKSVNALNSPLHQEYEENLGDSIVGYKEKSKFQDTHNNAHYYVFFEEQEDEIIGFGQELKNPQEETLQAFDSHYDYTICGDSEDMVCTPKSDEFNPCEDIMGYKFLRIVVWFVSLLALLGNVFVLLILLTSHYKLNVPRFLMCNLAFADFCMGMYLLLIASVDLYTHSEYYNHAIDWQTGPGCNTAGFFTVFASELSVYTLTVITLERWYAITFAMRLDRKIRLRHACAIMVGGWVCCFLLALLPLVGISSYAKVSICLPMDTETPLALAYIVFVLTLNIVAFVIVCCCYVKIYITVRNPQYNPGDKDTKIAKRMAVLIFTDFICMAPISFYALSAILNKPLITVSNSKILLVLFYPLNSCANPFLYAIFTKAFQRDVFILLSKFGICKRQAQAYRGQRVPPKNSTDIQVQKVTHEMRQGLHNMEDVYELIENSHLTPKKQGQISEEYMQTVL
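HEK 293 cells stably expressing TSHR and a cAMP-gated CNG channel; parental CNG-only cells as counterscreen. Cells preloaded 60 min with membrane potential dye plus 100 uM RO 20-1724, then compound 30 min; fluorescence read at 590 nm.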
FLuc inh = blocks Photinus pyralis firefly luciferase activity. 2.2% of 72,000 active. P08659. purified firefly luciferase, luminescence, 8 min. Potency, µM (doses to about 57.1 µM), hits mostly inhibitors; further: nearly all actives have a fitted effect of over 40% in size
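Firefly luciferase (PKLight detection mix) with 10 uM ATP in pH 7.2 imidazole buffer (KCl, MgCl2, Tween 20, BSA). Compounds tested across a concentration series (qHTS). Luminescence read after 8 min at ambient temperature.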
Bst PK mod = pyruvate kinase (B. stearothermophilus) modulation; purified pyruvate kinase, luminescence ATP production; ribose 5-phosphate activator present at AC10; Potency, µM; 1.2% of 51,000 active; AID 361; in the data active means potency below about 11 µM; inconclusive means mostly about 12 µM to 25 µM;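 the screen sought inhibitors and activators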
HEK293 cAMP cs = raises cAMP in parental HEK293 cells, TSHR agonist counter-screen; AID 938; parental HEK293 CNG cAMP sensor, membrane potential fluorescence; 2.5% of 73,000 active; Potency, µM (highest dose often 57.1 µM), usual class: activators; further: nearly all actives have a fitted effect of over 55% in size
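Parental HEK 293 cells stably expressing a cAMP-gated CNG channel were loaded with membrane potential dye containing 100 uM RO 20-1724 for 60 min. Compound added for 30 min; depolarization read as fluorescence intensity at 590 nm.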
Numbers stand for hits; - = inactive; ? = inconclusive; . = no result shown; [ ] = another dose, or the depositor's remark. Unless noted, the call rests on the fitted dose curve; in most records, active means well fitted curve in the direction sought with a large enough effect; inconclusive means small, poorly fitted or top-dose-only effect, or another doubt; inactive means no such curve, though single readings can be large; an effect the other way counts as inactive or inconclusive.

SMILES	TSHR ag	FLuc inh	Bst PK mod	HEK293 cAMP cs
COc1cc(SC)ccc1C(=O)Nc1ccc(S(=O)(=O)N2CCCC2)cc1	-	-	.	-
CCC/C=C(\CCC)C(NC(=O)c1ccco1)c1ccc(C(=O)OC)cc1 (stereo unspecified)	?	.	.	25µM
COc1cc(C(=O)Oc2ccccc2N)cc(OC)c1OC	3.2µM	-	.	-[11.4 µM]
Cc1ncoc1C(=O)Nc1ccc2c(c1)OCCO2	-	20µM	.	-
Cc1ccccc1-c1nnc(-c2ccc(Br)cc2)o1	?	-	4.4	3.2µM
CCOC(=O)CSc1nc(C2CC2)nc2ccccc12	-	-	-	-
O=C1NC(c2cccs2)Nc2sc3c(c21)CCCC3 (stereo unspecified)	-	-	2.9	-
C[C@@H]1C(=O)O[C@H]2[C@@H](O)[C@@]34[C@H]5C[C@H](C(C)(C)C)[C@@]36[C@H](OC(=O)[C@@H]6O)O[C@@]4(C(=O)O5)[C@@]12O	-	-[11.4 µM]	.	-
COC(=O)c1ccc(NC(=O)c2sc3nc(-c4ccccc4)cn3c2C)cc1	?	-	-	31.6µM
CCCC(CCC(=O)Nc1ccc(C(=O)OCC)cc1)C(=O)O (stereo unspecified)	.	-	-	.
C=CCNC(=O)c1ccc(Cl)cc1Cl	-	-	7.3	-
CCCOc1ccccc1Cn1c(=O)oc2ccc(C)cc21	?	-	-	12.6µM
COc1ccc(Cc2nnc(SCC(=O)c3ccc(OC)cc3)o2)cc1	?	-	-	31.6µM
COc1ccc(Cl)cc1C(=O)N(Cc1nc(-c2cccc(C)c2)no1)C(C)C	25µM	-	.	-[11.4 µM]
COC(=O)c1sccc1NC(=O)c1ccc2c(c1)OCO2	-	-	.	-
O=C(CN1C(=O)c2cccc3cccc1c23)NCc1cccnc1	?	-	-	?
Cc1cc(C(=O)CSc2nnc(Nc3ccccc3F)s2)c(C)n1CC1CCCO1 (stereo unspecified)	?	-	-	?
O=C(Nc1ccc2c(c1)nc1n2CCN(C2CCCCC2)C1)c1ccco1	-	-	-	-
COc1ccc(-c2noc(CSc3nc4ccccc4c(=O)n3-c3ccccc3)n2)cc1	-	-	-	-
CN(C)c1ccc(NC(=O)CCCc2ccccc2)cc1	-	25µM	.	-
CNc1oc(-c2ccc(Cl)cc2)nc1C#N	.	-	3.08	.
COc1ccc(-c2csc(N(CC3CCCO3)C(=O)c3cccs3)n2)cc1 (stereo unspecified)	?	-	-	15.8µM
Cc1csc(NC(=O)CCn2c(=O)sc3ccccc32)n1	-	-	-	-
O=C(NCc1ccco1)C(c1ccco1)N(CCc1ccccc1)C(=O)Cn1nnc2ccccc21 (stereo unspecified)	?	-	-	16µM
COc1cc(NC(=O)C2COc3ccccc3O2)c(OC)cc1Cl (stereo unspecified)	?	-	-	16µM
SMILES	TSHR ag	FLuc inh	Bst PK mod	HEK293 cAMP cs
COc1cc(S(=O)(=O)N2CCCCC2)ccc1NC(=O)c1ccc(F)cc1	-	-	-	-
CN(C)Cc1ccccc1-c1nccc(NCc2cccs2)n1	?	-[2.29 µM]	.	25µM
CC1(C)Oc2ccc(NC(=O)C3COc4ccccc4O3)cc2O1 (stereo unspecified)	-	13µM	?	-
CC(=O)c1cc(-c2ccccc2)n(CCC(=O)NCc2cccs2)c1C	-	-	-	-
CSc1nnc2c3cc(C)ccc3n(Cc3ccccc3)c2n1	?	-	-	15.8µM
COc1ccccc1-c1nc2s/c(=C\c3cccs3)c(=O)n2n1	.	?	.	-
CCOC(=O)CSc1nnc2n(Cc3ccccc3)c(=O)c3c4c(sc3n12)CCC4	.	-	5.1	.
COc1ccc(NC(=O)C2CCCN(S(=O)(=O)c3c(C)n[nH]c3C)C2)c(OC)c1 (stereo unspecified)	-	-	-	-
COC(=O)c1sc2nc3c(cc2c1N)COC(C)(C)C3	-	13µM	.	-
Cc1ccc(-c2sc(C)nc2CC(=O)O)cc1	-	-	-	-
O=C(CN1C(=O)c2cccc3cccc1c23)Nc1cccnc1	-	-	10.4	-
COC(=O)CN(c1ccc(C(C)C)cc1)S(=O)(=O)c1c(C)[nH]c(=O)[nH]c1=O	-	-	.	-
O=C(Nc1ccc2c(c1)OCCO2)c1cncc(Br)c1	-	10µM	-	-
N#CCCn1c(=O)cnc2cnc(N3CCOCC3)nc21	-	-[11.4 µM]	.	-
CC(=O)c1c(C(C)=O)c(C)n(Cc2ccc3c(c2)OCO3)c1C	?	-	-	13µM
COCCOc1ccc(C(F)(F)F)cc1Nc1nc2ccccc2o1	13µM	-	-	-
O=C(CCSc1ccccc1)NC1CCCC1	.	-	.	-[11.4 µM]
CC(=O)c1ccc(-n2nncc2C)cc1	?	-	-	?
Cc1c(N=C/C=C/c2ccccc2)c(=O)n(-c2ccccc2)n1C	.	-	.	-
CC1=C(C(=O)OCc2ccccc2)C(c2ccccc2)NC(=O)N1CCCCCC(=O)O (stereo unspecified)	.	.	.	-
Cc1cc2nc(-c3cccnc3SCC(=O)NCc3ccco3)[nH]c2cc1C	-	4µM	3.9	-
COc1ccc(Cn2c(-c3ccco3)nc3oc4ccccc4c(=O)c3c2=O)cc1	-	-	-	-
COc1ccccc1-c1nc(C#N)c(N2CCN(c3cccc(Cl)c3)CC2)o1	?	-	-	?
Cc1cccc(N2CCN(C(=O)CCn3c(=O)[nH]c4ccccc4c3=O)CC2)c1C	-	-	-	-
O=C(C1CCN(S(=O)(=O)c2ccc3ccccc3c2)CC1)N1CCN(c2ncccn2)CC1	?	-	-	25.1µM
SMILES	TSHR ag	FLuc inh	Bst PK mod	HEK293 cAMP cs
Cn1c(NCc2ccco2)nc2c1c(=O)n(Cc1ccc(Cl)cc1)c(=O)n2C	-	-	-	-
COc1ccc(-c2noc(Cc3ccc(Cl)cc3)n2)cc1OC	25µM	-	.	-
CCCC/C=C/C(NC(=O)CCc1ccccc1)c1ccccc1 (stereo unspecified)	?	.	.	10µM
Cn1c(CN2CCC(C(N)=O)CC2)c(C#N)c2ccccc21	-	-	.	-
COC(=O)[C@@H]1C[C@H]1[C@@H](NC(=O)Oc1ccc(F)cc1)c1ccccc1	?	.	.	10µM
Cc1occc1C(=O)Nc1ccc2c(c1)OCCO2	-	20µM	-	-
O=C(COc1ccccc1)Nc1ccc2c(c1)nc1n2CCSC1	-	-	.	-
O=C(COc1ccccc1)Nc1nc(-c2cccs2)cs1	?	-	.	25µM
Cc1c(Cl)cccc1NC(=O)CN1C(=O)CSc2ncccc21	-	-	.	-
C=CCSc1nnc(-c2ccc(Cl)cc2Cl)o1	-[11.4 µM]	7.94µM	.	-[11.4 µM]
CCC[C@@H]1C[C@@]1(CCC)C(NC(=O)c1ccco1)c1ccc(Cl)cc1 (stereo partly specified)	?	.	.	10µM
CCOc1ccc(NC(=O)c2ccco2)cc1	-	13µM	-	-
Cc1cccc(NC(=O)NCC(c2cccnc2)N2CCOCC2)c1 (stereo unspecified)	-	-	-	-
COc1cccc(N2CCN(c3c4c(nc5ncnn35)CCC4)CC2)c1	-	-	-	-
O=C(CSc1ccc2nnc(-c3ccc(Cl)cc3)n2n1)N1CCCC1	-	-	.	-
CCCCCCCCCCCCCCCCOC[C@@H](COCC(F)(F)F)OP(=O)(O)OCO	20µM	-	.	-
Cc1cc(C(=O)CSc2nnc(N)s2)c(C)n1CCc1ccc(Cl)cc1	?	-	-	25µM
